# From PubChem BioAssay (NCI)
# Values joined by “and” are separate entries in the source; they are usually repeats but may differ in a detail not shown here. Equal values may be shown once. This is part of a sample that, as a whole, favours compounds with a hit. Of some 83,000 tested, about 20% had one in any assay.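 Treatment: one concentration, 48 hours, 96-well format. Scoring: percent growth, with anything below 10 considered active.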 Active and inactive are the calls of the source.
# Test system: MDA-MB-468 breast
# Experiment: NCI-60 one-dose screen, 48 h (100 = growth as untreated, 0 = no growth, -100 = all killed)
# Conditions: 10 µM unless noted
row,Compound,growth
1,O=C(O)c1ccc([S-])cc1.[Au+].c1ccc(CN2[CH-]N(Cc3ccccc3)C(c3ccccc3)=C2c2ccccc2)cc1,-63.2% (active)
2,N#CC1c2ccccc2C=CN1C(=O)c1ccc(N(CCCl)CCCl)cc1 (stereo not given),79.7% (inactive)
3,COc1ccc(C2=N[C@@H](Cc3ccccc3)C(=O)Nc3ccsc32)cc1,8.23% (active)
4,COc1cccc(/C=C/[N+](=O)[O-])c1,25.8% (inactive)
5,Cc1nnc([S-])o1.[Au+].c1ccc([PH+](c2ccccc2)c2ccccc2)cc1,-6.44% (active)
6,C#CC1(O)CCC(C(C)(C)C)CC1 (stereo not given),122% (inactive)
7,CC1(C)C=Cc2c(ccc3c2[N+]([O-])=C2C3=C[C@@]34NC(=O)[C@]5(CCCN5C3=O)C[C@@H]4C2(C)C)O1,8.16% (active)
8,COc1ccc2c(c1)c(-c1nc(-c3cn(C)c4ncccc34)cs1)cn2CCN1CCOCC1,45.8% (inactive)
9,Cn1cc(-c2csc(-c3cn(CCCCN4CCCCC4)c4ccccc34)n2)c2cccnc21,-26.9% (active)
10,C=CC(=O)NC(O)C(Cl)(Cl)Cl (stereo not given),121% (inactive)
11,CC1(C)CC2(CC(C)(C)c3cc(O)c(O)cc32)c2cc(O)c(O)cc21,83.1% (inactive)
12,CO[C@@H]([CH2][Hg][S]C#N)[C@@H]([CH2][Hg][S]C#N)OC,98.3% (inactive)
13,O=C(c1ccccc1O)c1[nH]c(Cl)c(Cl)c1-n1c(C(=O)c2ccccc2O)cc(Cl)c1Cl,-13.8% (active)
14,CC(=O)Nc1nc2c(s1)C1=CC[C@H]3[C@@H]4CC[C@H](OC(C)=O)[C@@]4(C)CC[C@@H]3[C@@]1(C)CC2,55.7% (inactive)
15,CC(C)C1c2ccc(O)cc2Oc2nc(N)c(C#N)c(N)c21 (stereo not given),90% (inactive)
16,CC(=O)C1C(=O)N(C)C(=O)N(C)C1=O,104% (inactive)
17,O=C(CCl)Nc1ccc(Cl)cc1,18.6% (inactive)
18,C[C@]12CCC3[C@@H](C[C@@H]4SC(Nc5ccccc5)=N[C@@]45CC(=O)CC[C@]35C)[C@@H]1CCC2=O (stereo not given in full),-26.8% (active)
19,C[C@]12CC[C@@H]3C4=C(CC[C@H]3[C@@H]1CC[C@@H]2O)CC(=O)CC4,101% (inactive)
20,ClC1OC(Cl)(Cl)C(Cl)(Cl)OC1(Cl)Cl (stereo not given),105% (inactive)

row,Compound,growth
1,Cc1ccc(N2CCN(CCC#N)CC2)cc1,105% (inactive)
2,COC(=O)C1=CO[C@@H](C)[C@@H]2CN3CCc4c([nH]c5cc(OC)ccc45)[C@@H]3C[C@H]12,107% (inactive)
3,O=C(O)C1C(C(=O)O)C2(Cl)C(Cl)=C(Cl)C1(Cl)C2(Cl)Cl (stereo not given),105% (inactive) and 113% (inactive)
4,CC12CCC(=O)C=C1CCC1C2CCC2(C)C(C(=O)COC(=O)Cc3ccc(N(CCCl)CCCl)cc3)CCC12 (stereo not given),64.1% (inactive)
5,CC(C)Nc1ccc(Nc2ccccc2)cc1,5.88% (active)
6,CC[C@H](C)[C@H](NC(=O)[C@H]1CCCCN1C)C(=O)N(C)[C@H](C[C@@H](OC(C)=O)c1nc(C(=O)N[C@@H](Cc2ccccc2)C[C@H](C)C(=O)O)cs1)C(C)C,-6.41% (active)
7,CC(=O)O[C@H](C[C@H](C(C)C)N(C)C(=O)[C@@H](NC(=O)[C@H]1CCCCN1C)C(C)C)c1cccc(C(=O)N[C@@H](Cc2ccccc2)C[C@H](C)C(=O)O)n1,20.9% (inactive)
8,CC(C)N=C(NC(C)C)N1CC1,118% (inactive)
9,CC/C(=C(\c1ccc(OCCN2CCOCC2)cc1)c1ccc(OC(=O)Cc2ccccc2)cc1)c1ccc(Cl)cc1,104% (inactive)
10,CC(=O)c1ccc(C(=O)NCC2CCC3(CC2)OOC2(CCCCC2)OO3)cc1,65.7% (inactive)
11,NC(=S)c1cn(C2OC(CO)C(O)C2O)c2ncnc(N)c12 (stereo not given),-43.2% (active)
12,CCOC(=O)[C@@H](C)C[C@H](Cc1ccccc1)NC(=O)c1nc([C@@H](C[C@H](C(C)C)N(C)C(=O)[C@@H](NC(=O)[C@H]2CCCCN2C)C(C)C)OC(C)=O)sc1CCOCc1ccccc1,-48.6% (active)
13,COC(=O)[C@@H](C)C[C@H](Cc1ccccc1)NC(=O)c1nc([C@@H](C[C@H](C(C)C)N(C)C(=O)[C@@H](NC(=O)[C@H]2C[C@H](O)CCN2C)C(C)C)OC(C)=O)sc1C(C)C,-0.0807% (active)
14,c1cc2c(c3c1CCNC3)OCO2,87.4% (inactive)
15,COC(=O)C12C3C4C1C1C2C3C41NC(=O)c1csc([C@@H](C[C@H](C(C)C)N(C)C(=O)[C@@H](NC(=O)[C@H]2CCCCN2C)C2CC2)OC(C)=O)n1 (stereo not given in full),29.6% (inactive)
16,CC(C)CCC[C@@H](C)[C@H]1CC[C@H]2[C@@H]3CC=C4C[C@@H](OC(=O)Cc5ccc(N(CCCl)CCCl)cc5)CC[C@]4(C)[C@H]3CC[C@]12C,107% (inactive)
17,C[C@]12CCc3nc(-c4ccc(O)c(O)c4)sc3C1=CC[C@@H]1[C@@H]2CC[C@]2(C)C(=O)CC[C@@H]12,80.1% (inactive)
18,CC1CCCC(C[N+](C)(C)C)C1=O (stereo not given),97.3% (inactive)
19,Nc1cccc(CC(=O)Nc2ccc(S(=O)(=O)F)cc2)c1,90.2% (inactive)
20,CC1=C2C(=C[C@@](C)(COS(C)(=O)=O)[C@@H]2O)C(=O)[C@](C)(O)C12CC2,-54.8% (active)
